Data from PubChem BioAssay (NCI).
The panel holds about 83,000 compounds, 20% with a hit somewhere; the sample as a whole holds those more often.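 Activity criterion: percent growth below 10, measured after cells in 96-well plates were exposed to a single compound concentration for 48 hours.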

Tests used:
Test in all cases: NCI-60 one-dose screen, 48 h (100 = growth as untreated, 0 = no growth, -100 = all killed)
Conditions in all cases: 10 µM unless noted
SK-MEL-2 melanoma = system: SK-MEL-2 melanoma
SN12C renal = system: SN12C renal
UO-31 renal = system: UO-31 renal
TK-10 renal = system: TK-10 renal
ACHN renal = system: ACHN renal
CAKI-1 renal = system: CAKI-1 renal
A498 renal = system: A498 renal

Measured: growth

c1ccc2[nH]c(-c3cc(-c4ccc5c(c4)OCO5)n[nH]3)nc2c1
inactive: SK-MEL-2 melanoma 41% | SN12C renal 62.9% | UO-31 renal 66.7% | TK-10 renal 86% | ACHN renal 45.6% | CAKI-1 renal 55.1% | A498 renal 71.8%

COc1ccc2c(c1)C/C(=C\c1cc(-c3cc(OC)c(OC)c(OC)c3)n[nH]1)C2=O
inactive: SK-MEL-2 melanoma 94.7% | SN12C renal 92.8% | UO-31 renal 76.6% | TK-10 renal 111% | ACHN renal 81.7% | CAKI-1 renal 84.3% | A498 renal 87.4%

O=C1NC(=Nc2ccc(S(=O)(=O)Nc3nccs3)cc2)S/C1=C\c1coc2ccccc2c1=O
inactive: SK-MEL-2 melanoma 133% | SN12C renal 95.3% | UO-31 renal 82.6% | TK-10 renal 133% | ACHN renal 98.6% | CAKI-1 renal 103% | A498 renal 101%
